Records with an inconclusive call do not appear. The source made the active and inactive calls. How the source made its calls: active means hit-call score of the fitted dose curve at least 0.9, where 1 is the maximum; inconclusive means response in the unintended direction; inactive means score below 0.9.

Sequence of Cytochrome P450 3A4 (Homo sapiens) (P08684 whole entry, looked up): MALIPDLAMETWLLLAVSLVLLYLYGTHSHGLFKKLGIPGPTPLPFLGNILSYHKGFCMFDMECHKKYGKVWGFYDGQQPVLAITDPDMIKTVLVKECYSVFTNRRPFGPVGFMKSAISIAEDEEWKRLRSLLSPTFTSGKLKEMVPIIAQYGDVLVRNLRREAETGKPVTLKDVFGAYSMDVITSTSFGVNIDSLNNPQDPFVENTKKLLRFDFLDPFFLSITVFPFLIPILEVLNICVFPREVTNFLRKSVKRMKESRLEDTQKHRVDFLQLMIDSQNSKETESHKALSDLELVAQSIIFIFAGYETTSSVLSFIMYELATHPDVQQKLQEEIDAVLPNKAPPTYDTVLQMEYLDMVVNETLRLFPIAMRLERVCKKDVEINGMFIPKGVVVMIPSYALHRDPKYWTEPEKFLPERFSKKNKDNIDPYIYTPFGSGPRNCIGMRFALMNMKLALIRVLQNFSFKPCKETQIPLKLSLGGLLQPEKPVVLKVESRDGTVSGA

Read-out in the test: Cytochrome P450 3A4 (Homo sapiens) (UniProt P08684)
Briefly: CLD_CYP3A4_6hr: CellzDirect (CLD) Gene Expression Assay for xenobiotic metabolism (CYP3A4) at 6 hours (AID 2283680). On the procedure: CLD_6hr is a cell-based, multiplexed-readout assay that uses hepatocyte, a human liver primary cell, with measurements taken at 6 hours after chemical dosing in a 96-well plate.CLD_CYP3A4_6hr is one of 16 assay component(s) measured or calculated from the CLD_6hr assay. It is designed to make measurements of mRNA induction, a form of inducible reporter, as detected with chemiluminescence signals by Quantitative Nuclease Protection Assay (qNPA) technology.Data from the assay component CLD_CYP3A4_6hr was analyzed at the endpoint, CLD_CYP3A4_6hr, in the positive analysis fitting direction relative to DMSO as the negative control and baseline of activity. Using a type of inducible reporter, gain-of-signal activity can be used to understand changes in the reporter gene as they relate to the gene CYP3A4. Furthermore, this assay endpoint can be referred to as a primary readout. To generalize the intended target to other relatable targets, this assay endpoint is annotated to the cyp intended target family, where subfamily is xenobiotic metabolism.
Human hepatocyte cultures were treated daily for two consecutive days with fresh dosing solutions containing appropriate concentrations of the 320 ToxCast chemicals (chemical identities were blinded to CellzDirect and other ToxCast collaborators), vehicle control (0.2% DMSO), and positive control inducers as summarized in Table 1. Due to the large number of treatment groups and chemicals examined, the ToxCast chemicals were divided into two groups (spanning two independent cultures of hepatocytes from separate donor preparations (Hu778: ToxCast plates 1 and 2; Hu776: ToxCast plates 3 and 4). Each preparation of human hepatocyte cultures was treated with respective vehicle control, medium only control, set of six positive controls/reference chemicals for the five hepatic receptor pathways, and a subset of eight of the ToxCast chemicals (indoxacarb, pyrithiobac-sodium, norflurazon, cyhalofop-butyl, methomyl, thiram, acetochlor, and propiconazole). These replicate data, coupled with internal replicates designed within the blinded ToxCast chemical library, provided additional data to evaluate interindividual differences between hepatocyte preparations and their potential impact on chemical profiles.Cell morphology and integrity were evaluated using phase-contrast microscopy as an indicator of hepatocyte cell health (Tyson & Green, 1987). Cultures for each treatment group (i.e., media, vehicle [0.2% DMSO], positive control inducers [multiple concentrations], and the ToxCast chemicals [multiple concentrations]) were observed and cell morphology was assessed relative to vehicle control cultures at each harvest time point (0, 6, 24, or 48 h). […] Images were evaluated at the conclusion of the study to assess changes in cell integrity and account for the effects of chemical exposure on uncharacteristic changes in concentration-dependent gene expression profiles. The results from these determinations of apparent cytotoxicity were annotated (yes/no) alongside the corresponding qNPA data for reference.At the conclusion of each treatment period, hepatocyte cultures (96-well) were washed with 1 volume of HBSS, lysed by addition of 25 ul ArrayPlate lysis buffer (HTG, Tucson, AZ), and 70 ul/well of Denaturation Oil, denatured by incubation at 95C for 10 min, and frozen at approximately -70C until analysis by nuclease protection assay (qNPA) (Roberts et al., 2007). For qNPA analysis, cell lysates were thawed at 50C for approximately 30 min, qNPA probes were added, and samples were incubated at 95C for 10 min to begin the detection process by denaturing the target RNA, dissociating the duplexes and secondary structure hybridization. At the conclusion of the hybridization period, S1 nuclease reagent was added to each sample to digest all nonprotected nucleotides at 50C for 60-90 min. […]
For the compound `CO/N=C(/C1=NOCCO1)c1ccccc1Oc1ncnc(Oc2ccccc2Cl)c1F`, the compound was called inactive.
As a reminder, the AC50 is the midpoint of the concentration-response curve, whichever way the signal moves. With `COP(=S)(OC)SCn1nnc2ccccc2c1=O`, the AC50 was 975 nM (active).
For the compound `CS(=O)(=O)c1ccc(C(=O)C2C(=O)CCCC2=O)c([N+](=O)[O-])c1`, the compound was classed as inactive.
Consider `Cc1c(COC(=O)[C@@H]2[C@H](/C=C(\Cl)C(F)(F)F)C2(C)C)cccc1-c1ccccc1`, for which the AC50 is 3440 nM (active).
Take `CSC(=O)c1c(C(F)F)nc(C(F)(F)F)c(C(=O)SC)c1CC(C)C`: the result was inactive.
Turning to `Cc1cc(C)nc(Nc2ccccc2)n1`, the compound was classed as inactive.
As to `CCOP(=O)(OCC)Oc1nc(Cl)c(Cl)cc1Cl`, the AC50 was 9770 nM (active).
With `COC(=O)N(C(=O)N1CO[C@@]2(C(=O)OC)Cc3cc(Cl)ccc3C2=N1)c1ccc(OC(F)(F)F)cc1`, the AC50 was 1210 nM (active).
Take `CCNP(=S)(OC)O/C(C)=C/C(=O)OC(C)C` (stereo not given): the AC50 was 1900 nM (active).
For the compound `CC(C)NC(=O)N1CC(=O)N(c2cc(Cl)cc(Cl)c2)C1=O`, the result was inactive.
Consider `Cc1nc(N(C)C)nc(OC(=O)N(C)C)c1C`, for which the AC50 is 5600 nM (active).
Turning to `CCOc1nc(F)cc2nc(S(=O)(=O)Nc3c(Cl)cccc3Cl)nn12`, the compound was classed as inactive.
The same measure, in the same setting: the value for `CC(C)N1C(=O)N(c2ccccc2)CSC1=NC(C)(C)C` was “inactive”.
Same read-out and setting: as for `N#CN=C1SCCN1Cc1ccc(Cl)nc1`, the entry is “inactive”; as for `Cc1cnc(C2=NC(C)(C(C)C)C(=O)N2)c(C(=O)O)c1` (stereo not given), “inactive”.
As for `CC(C)(C)C(=O)C(Oc1ccc(Cl)cc1)n1cncn1` (stereo not given), the half-maximal activity concentration (AC50) was 434 nM (active).
Consider `CC(C)Oc1cccc(NC(=O)c2ccccc2C(F)(F)F)c1`, for which the compound was called inactive.
Still for that read-out and setting: as for `CNC(=O)N(C)c1nnc(C(C)(C)C)s1`, the entry is “inactive”.
As to `CCOc1nc(C(Cl)(Cl)Cl)ns1`, the compound was called inactive.
For the compound `CC(C)Nc1nc(Cl)nc(NC(C)C)n1`, the AC50 is 20000 nM (active).
With `COc1ccc(-c2ccccc2)cc1NNC(=O)OC(C)C`, the compound was called inactive.
Same read-out and setting: the value for `N#Cc1c(Cl)cccc1Cl` was “inactive”; that for `COC(=O)NS(=O)(=O)c1ccc(N)cc1` was “inactive”.
For `CC1(C)C(C(=O)OC(C#N)c2cccc(Oc3ccccc3)c2)C1(C)C` (stereo not given), the AC50 was 3710 nM (active).
Turning to `C=CCOC(=O)C(C)(C)OC(=O)c1cc(-n2c(=O)cc(C(F)(F)F)n(C)c2=O)ccc1Cl`, the AC50 was 290 nM (active).
With `CCCCC(O)(Cn1cncn1)c1ccc(Cl)cc1Cl` (stereo not given), the result was inactive.
Regarding `CC(C)=CC1C(C(=O)OCc2coc(Cc3ccccc3)c2)C1(C)C` (stereo not given), the outcome was inactive.
Same read-out and setting: as for `COCc1cnc(C2=NC(C)(C(C)C)C(=O)N2)c(C(=O)O)c1` (stereo not given), the entry is “inactive”; as for `CCCCOCN(C(=O)CCl)c1c(CC)cccc1CC`, “inactive”; as for `COP(=S)(OC)Oc1ccc([N+](=O)[O-])c(C)c1`, “inactive”.
The same measure, in the same setting: the value for `COc1cc(Cl)c(OC)cc1Cl` was “inactive”.
On to `CCCC(=NOCC)C1=C(O)CC(CC(C)SCC)CC1=O` (stereo not given), for which the AC50 was 20000 nM (active).
As for `CCCN(CC)CC1COC2(CCC(C(C)(C)C)CC2)O1` (stereo not given), the compound was called inactive.
For the compound `CCOC(=O)C(C)OC(=O)c1cc(Oc2ccc(C(F)(F)F)cc2Cl)ccc1[N+](=O)[O-]` (stereo not given), the AC50 is 4030 nM (active).
`COC(=O)NC(=S)Nc1ccccc1NC(=S)NC(=O)OC`: the outcome was inactive.
With `CCOP(=S)(OCC)Oc1nc(Cl)n(C(C)C)n1`, the AC50 was 466 nM (active).
As to `O=c1n(Cl)c(=O)n(Cl)c(=O)n1Cl`, the compound was classed as inactive.
For `CC1(C)CON(Cc2ccccc2Cl)C1=O`, the AC50 was 1890 nM (active).
In the case of `CCSC(=O)N1CCCCCC1`, the compound was called inactive.
As for `O=C(O)c1c(Cl)ccc2cc(Cl)cnc12`, the outcome was inactive.

Source of the values: PubChem BioAssay (EPA / NIEHS).
